PostGolgi yeast – growth inhibition of a yeast mutant, post-Golgi transport screen; inhibition, % at 10 µM; 98,000 tested, 0.9% active; post-Golgi transport phenotypic cell assay;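 also: yeast cells grown in 1536-well plates; yeast grown about 18 h at 30C before absorbance read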
CYP2C9 inhib – human CYP2C9 inhibition; P11712; CYP2C9 Supersomes, luciferin-H conversion, luminescence; inhibition, % at 5 µM; 96,000 tested, 20% active; AID 777;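 active = blocking of liver enzyme CYP2C9 beyond about 50% at 5 µM, limit read from the data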
Target sequence (P11712 whole entry, looked up): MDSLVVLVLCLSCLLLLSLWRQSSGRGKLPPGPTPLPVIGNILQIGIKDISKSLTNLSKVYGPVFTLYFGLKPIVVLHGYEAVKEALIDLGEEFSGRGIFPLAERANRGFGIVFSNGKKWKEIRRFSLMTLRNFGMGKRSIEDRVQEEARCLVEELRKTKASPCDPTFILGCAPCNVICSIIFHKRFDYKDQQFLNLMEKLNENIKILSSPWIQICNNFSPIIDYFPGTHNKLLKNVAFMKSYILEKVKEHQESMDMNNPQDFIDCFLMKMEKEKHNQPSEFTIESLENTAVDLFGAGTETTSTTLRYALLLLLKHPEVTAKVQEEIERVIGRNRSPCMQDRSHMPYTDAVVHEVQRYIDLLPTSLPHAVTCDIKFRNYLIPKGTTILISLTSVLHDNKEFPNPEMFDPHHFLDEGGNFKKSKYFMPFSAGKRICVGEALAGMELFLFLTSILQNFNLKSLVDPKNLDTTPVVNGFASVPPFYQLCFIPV
CYP2C19 inhib – inhibitors of human CYP2C19; 96,000 tested, 21% active; inhibition, % at 5 µM; CYP2C19 Supersomes, luciferin-H EGE luminescence, 30 min; P33261;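 active = CYP2C19 inhibition above a set limit at 5 µM in the primary screen, cut at about 50% in these data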;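 also: plate controls were negative control wells for no effect and 2.5 mM tranylcypromine positive control for full effect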
PostGolgi ctrl – yeast control strain growth, post-Golgi counter-screen; efflux-deficient yeast background strain, growth absorbance A615, 16 h; inhibition, % at 10 µM; 98,000 tested, 5% active; AID 738
CYP2C9 act – activators of human CYP2C9. recombinant CYP2C9, luciferin-H conversion, luminescence; hits give high values; factor 1 = untreated enzyme, 0 = blocked. P11712. 96,000 tested, 1.4% active. AID 1024. activation factor at 5 µM;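 active = activation factor of 2 or more for CYP2C9 at a 5 µM dose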;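 also: 0 = sulfaphenazole-blocked wells and 1 = vehicle-only wells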
CYP2C19 activ – cytochrome P450 2C19 (human) activation. activation factor at 5 µM. 96,000 tested, under 10 active. AID 1025. recombinant CYP2C19, luciferin-H EGE luminescence; hits give high values; 0 = fully inhibited enzyme, 1 = untreated enzyme;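 active = activation factor of at least 2 at 5 µM in the primary screen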;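 also: 0 = wells with 2.5 mM tranylcypromine and 1 = vehicle-only wells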
* hit, by the source's call; . = not tested or not shown. In the library only some 32% were active in any assay of this set; here they are far more common. Rule as the data show it, unless noted: active = inhibition above about 30%; inactive = the rest.

SMILES	PostGolgi yeast	CYP2C9 inhib	CYP2C19 inhib	PostGolgi ctrl	CYP2C9 act	CYP2C19 activ
COc1ccc(C(c2c[nH]c3ccccc23)c2c[nH]c3ccccc23)cc1O	-2.0	100.3*	94.6*	54.4*	0	0.1
O=C(c1oc2ccccc2c1CSCc1ccccc1)N1CCN(c2ncccn2)CC1	-2.7	79.7*	62.3*	26.8	0.2	0.4
Cc1ccccc1CSCCNS(C)(=O)=O	-4.8	6.2	23.7	-1.4	0.9	0.8
O=C(c1ccco1)N1CCN(S(=O)(=O)c2ccc(Oc3ccccc3)cc2)CC1	-47.8	84.4*	53.7*	9.4	0.2	0.5
CN1CCN(/C=N/c2c(C#N)cnn2Cc2ccccc2)CC1	-0.3	-6.9	-6.0	3.1	1.1	1.1
COc1cccc(C2=NOC(C(=O)NCc3ccccn3)C2)c1 (centres undefined)	2.3	12.8	11.9	2.0	0.9	0.9
COC(=O)c1ccc(OC)c(CSc2nnc(COc3ccc(OC)cc3)o2)c1	8.6	69.1*	38.4	20.3	0.3	0.6
O=C(CCC1CCCCC1)NCc1cccs1	-5.6	16.1	40.8	18.6	0.8	0.6
COc1ccccc1-c1c(C#N)c(SCC(=O)N2CCCC2)nc(C)c1C(N)=O	0.0	2.0	-7.1	0.1	1	1.1
O=C(OC(C(=O)O)C(OC(=O)c1ccccc1)C(=O)NCc1ccccc1)c1ccccc1 (centres undefined)	-2.7	-14.0	-9.4	12.6	1.1	1.1
COc1ccc(OC)c(NC(=O)CS(=O)(=O)Cc2nc(-c3ccccc3C)oc2C)c1	-0.7	9.3	-11.1	22.7	0.9	1.1
N#Cc1nc(N2CCCCC2)nc(N2CCOCC2)n1	14.4	1.9	-1.0	9.8	1	1
CCCC(c1nnnn1Cc1ccccc1)N1CCN(c2ccccc2OC)CC1 (centres undefined)	27.0	48.7	56.9*	5.1	0.5	0.4
Nc1ccc(-n2nncc2-c2ccc(Cl)cc2)cc1	-8.5	57.4*	64.5*	-9.7	0.4	0.4
Cc1nc(SCC(=O)NCc2ccco2)c2oc3ccccc3c2n1	-16.1	89.2*	89.4*	-2.6	0.1	0.1
CCOC(=O)/C(=N\Nc1ccc(OC)cc1)c1csc(Nc2ccccc2)n1	-3.9	43.9	11.3	14.4	0.6	0.9
CCNC(=O)CN(c1ccc(Cl)cc1)S(=O)(=O)c1ccccc1	5.5	63.3*	96.5*	7.8	0.4	0
Cn1c(=NC(=O)C2CC2)sc2cccc(F)c21	2.9	0.6	36.2	-0.8	1	0.6
O=C(N/N=C/c1ccc([N+](=O)[O-])cc1)c1ccc2nc[nH]c2c1	-9.5	20.6	-8.1	21.6	0.8	1.1
O=C(O)CCC(=O)c1cccc2ccccc12	.	-20.7	-5.2	.	1.2	1.1
O=C(CN(C(=O)Cn1nnc(-c2cccs2)n1)c1ccc2c(c1)OCCO2)NC1CCCCC1	-3.5	99.1*	59.6*	7.8	0	0.4
CCOc1ccccc1NC(=O)NC1CC2CCCC(C1)N2Cc1nnnn1CCc1ccccc1 (centres undefined)	7.1	60.8*	78.3*	8.4	0.4	0.2
COc1cccc(C(=O)OCCN2C(=O)c3ccccc3C2=O)c1OC	13.3	34.9	89.9*	7.8	0.7	0.1
COC(=O)CN1C(=O)C2(C(C#N)=C(N)Oc3c2c(C)nn3-c2ccccc2)c2ccccc21 (centres undefined)	6.4	.	.	5.8	.	.
CCCOc1ccccc1C1NC(=O)NC(C)=C1C(=O)OCCOCC (centres undefined)	9.5	21.0	23.6	1.8	0.8	0.8
SMILES	PostGolgi yeast	CYP2C9 inhib	CYP2C19 inhib	PostGolgi ctrl	CYP2C9 act	CYP2C19 activ
CCOc1ccc(N(CC(=O)NC2CCCC(C)C2C)S(=O)(=O)c2c(C)noc2C)cc1 (centres undefined)	-5.2	17.9	5.5	10.6	0.8	0.9
O=C(Nc1nc2c(s1)COc1ccccc1-2)c1cccs1	0.0	62.8*	36.2	7.8	0.4	0.6
CCNc1nc(NCC)nc(Nn2cnnc2)n1	-8.1	-12.1	2.1	7.4	1.1	1
O=C(c1cccs1)N(Cc1ccco1)Cc1cc2ccccc2[nH]c1=O	-4.8	67.3*	74.8*	5.9	0.3	0.3
CC(C)CC(=O)OCc1cn(-c2ccccc2)nn1	-2.6	5.1	20.4	7.4	0.9	0.8
Cn1cc(CC(=O)N2CCN(c3ccc(Cl)cc3)CC2)c2ccccc21	-0.2	-105.2	70.6*	2.8	2.1*	0.3
